Assay outcomes as filed in PubChem BioAssay.
The list is not random: actives were taken first. Their share in the collection is about 2.5%.
Cruzain noTriton – blocks cruzain activity in detergent-free assay | P25779 | hit rate 2.3% among 200,000 | purified cruzain, Z-FR-AMC fluorescence, no detergent | Potency, µM, inactives show max response, negative = inhibition, usual class: inhibitors;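 also: plate controls were enzyme without inhibitor for no effect and buffer without enzyme for full effect; nearly all actives have a fitted effect of over 40% in size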
Target sequence (P25779 123-467 limits assumed): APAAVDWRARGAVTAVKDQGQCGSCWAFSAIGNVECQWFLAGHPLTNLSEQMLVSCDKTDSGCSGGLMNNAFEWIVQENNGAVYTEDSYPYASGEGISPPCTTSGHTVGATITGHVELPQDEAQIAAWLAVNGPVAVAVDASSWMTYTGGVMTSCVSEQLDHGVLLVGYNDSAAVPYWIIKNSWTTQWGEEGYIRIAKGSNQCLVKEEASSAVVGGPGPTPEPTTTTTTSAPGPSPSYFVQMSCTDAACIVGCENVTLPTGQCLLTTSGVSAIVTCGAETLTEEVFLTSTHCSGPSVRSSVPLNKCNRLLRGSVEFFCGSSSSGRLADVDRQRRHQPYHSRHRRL
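Detergent-free condition (0.00005% Triton X-100) in acetate buffer pH 5.5 with DTT. 1.5 nM enzyme and compound were pre-mixed 15 min, then 2 uM Z-FR-AMC substrate added; reaction progress from fluorescence change between first and third reads (60 s).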
Cruzain inh Det – inhibitors of Trypanosoma cruzi cruzain with detergent; P25779; Potency, µM, for the others: max response, negative = inhibition, actives largely listed as inhibitors; hit rate 0.43% among 200,000; purified cruzain, Z-FR-AMC fluorescence, 0.01% Triton;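 also: plate controls were neutral wells for no effect and buffer without enzyme for full effect; nearly all actives have a fitted effect of over 40% in size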
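Detergent-containing arm of a paired screen for aggregation-based inhibition: 0.01% Triton X-100 present. Cruzain at 1.5 nM cleaved 2 uM Z-FR-AMC at pH 5.5 with 5 mM DTT; AMC fluorescence gain over 60 s measured activity.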
The depositor's hits bear a star; ? = inconclusive. Calls follow the shape of the dose curve; as a rule, active = well fitted curve in the direction sought with a large enough effect; inconclusive = small, poorly fitted or top-dose-only effect, or another doubt; inactive = no such curve, though single readings can be large; an effect the other way counts as inactive or inconclusive. Potency is read from the fitted curve at half-maximal effect.

SMILES	Cruzain noTriton	Cruzain inh Det
COc1ccc2cc(CN(CCc3ccccc3)Cc3nnnn3Cc3ccco3)c(=O)[nH]c2c1	14%	-12%
CCCn1c(=O)c2ccccc2n2c(SCc3nc4ccccc4s3)nnc12	13µM*	2%
O=[N+]([O-])c1ccc(CCNc2cccc3ccccc23)c([N+](=O)[O-])c1	25µM*	-1%
O=C(Nc1ccc(F)cc1F)c1cc2c(=O)n3ccccc3nc2s1	1%	-2%
Cc1ccc(S(=O)(=O)NC(=O)Nc2ccccc2F)cc1	4%	-2%
CCCn1c(CNC(=O)c2cccs2)nc2ccccc21	7%	-1%
CCOC(=O)c1cc2c(=O)n3ccccc3nc2n(CC2CCCO2)c1=NC(C)=O (stereo unspecified)	10µM*	32µM*
CCN(c1ccccc1)c1nnc(NC(=O)Nc2cccc(Br)c2)s1	?	-3%
CC(C)(C)OC(=O)N1CCC(c2c(C(=O)NCCN3CCOCC3)cnn2-c2ccc(F)cc2F)CC1	20%	-1%
O=C(N/N=C1/C(=O)c2cccc3cccc1c23)c1ccc(Cl)cc1	-27%	10µM*
Cc1nn(-c2ccc(N3CCCCC3)nn2)c(C)c1CCC(=O)Nc1ccc(F)cc1F	23%	0%
Cc1ccc(NC(=O)COC(=O)CNC(=O)c2ccc3ccccc3c2)c([N+](=O)[O-])c1	3.2µM*	7.1µM*
COC(=O)c1ccc(OCC2c3cc(OC)c(OC)cc3CCN2C(=O)c2cccc(C)c2)cc1 (stereo unspecified)	?	4%
CCn1c(C(=O)NCc2ccc(F)cc2)cc2oc3ccccc3c21	-5%	-9%
COc1ccccc1C(=O)Nc1cc2ccccc2oc1=O	3%	20%
Cc1ccc(C)c2sc(NC(=O)c3ccc(N4CCCCC4)c([N+](=O)[O-])c3)nc12	7.9µM*	4%
Cc1c(Cl)cccc1N/C(SCC(=O)N1CCCCCC1)=C(/C#N)c1nc2ccccc2s1	10µM*	-5%
O=C(/C=C/c1ccco1)NC(=S)Nc1ccccn1	-7%	-10%
COc1cc(NC(=O)CN2CCN(c3ccc(F)cc3)CC2)cc(OC)c1	6%	-4%
OC[C@@H]1[C@@H](c2ccc(Cl)cc2)C(c2cccc(Cl)c2)=NN1c1ccccc1	25µM*	2%
NC1=Nc2ccccc2Oc2ccccc21	25µM*	?
CCOc1ccccc1Nc1ncnc2c1c(-c1ccccc1)cn2-c1ccc(OC)cc1	10µM*	1%
CCOC(=O)c1c(-c2ccccc2)oc2ccc(NS(=O)(=O)c3ccccc3)cc12	-26%	-7%
COc1cccc(CSc2nc3cc(C(=O)NC4CCCC4)ccc3c(=O)n2Cc2ccccc2)c1	2%	-1%
COc1ccc(CNC(=O)c2ccc(CS(=O)Cc3ccccc3Cl)o2)cc1 (stereo unspecified)	-2%	-4%
SMILES	Cruzain noTriton	Cruzain inh Det
CCc1ccccc1NC(=O)c1cc(S(=O)(=O)N2CCCc3ccccc32)ccc1F	-3%	2%
COc1ccc(CNC(=O)COC(=O)c2ccc3c(c2)OCCO3)cc1	-1%	0%
Cc1cc(-c2csc(NC(=O)c3cc4ccccc4o3)n2)c(C)n1C	16µM*	-6%
CCOc1ccc2nc(NC(=O)c3nc(SCc4ccc(C)cc4)ncc3Cl)sc2c1	4%	1%
O=S(=O)(c1ccc(Br)cc1)c1nc(-c2ccco2)oc1SCc1ccccc1Cl	11%	-1%
O=C(NCC(c1cccnc1)N1CCc2ccccc2C1)C(=O)Nc1cccc(Cl)c1 (stereo unspecified)	-2%	-1%
CCOC(=O)c1c(-c2ccc(C)cc2C)csc1NC(=O)c1ccccc1Cl	1%	0%
CN(C(=O)CSc1nc2ccc(NC(=O)c3ccccc3)cc2s1)c1ccccc1	0%	-7%
CCOc1ccccc1CNC(=O)c1cc2n(n1)CCCN(Cc1ccc(C)cc1)C2=O	10%	-3%
Nc1cc(C(=O)O)c(O)c(S(=O)(=O)O)c1	0%	1%
CN1/C(=C\C(=S)NC(=O)c2ccccc2Cl)C(C)(C)c2ccccc21	32µM*	25µM*
CCNc1ncc2nc(-c3cccs3)c(=O)n(C)c2n1	10%	4%
O=C(OCC(=O)c1ccc([N+](=O)[O-])cc1)/C(=C/c1ccc(Cl)cc1)NC(=O)c1ccccc1	16µM*	2.8µM*
CC1=C(c2ccc(C)cc2)S(=O)(=O)NC1=NCCCN1CCN(c2ccccc2F)CC1	10%	-4%
O=C(O)c1ccc2nc(-c3ccccc3)sc2c1	-8%	-5%
O=C(c1cccc(Cl)c1)N1CCC(c2nc3c(nnn3Cc3ccc(F)cc3F)c(=O)[nH]2)CC1	?	-7%
COc1ccc(CNC(=O)c2cc3c(=O)n(C)c4ccccc4c3n2C)c(OC)c1	-2%	2%
C=Cc1ccc(Cn2c(C)c(CNCCc3ccc(OCC)cc3)c(C(=O)O)c2C)cc1	17%	-5%
CCOC(=O)C1=C(N)n2c(s/c(=C\c3ccco3)c2=O)=C(C(=O)OC(C)C)C1c1ccco1 (stereo unspecified)	10µM*	-8%
CCN(CC)c1ccc(N2C(=O)/C(=C\c3cccs3)SC2=S)cc1	25µM*	-3%
CCCc1cc(=O)oc2c(CN3CCCC3)c(O)ccc12	?	25µM*
CCc1ccccc1NC(=O)C1=CC(c2ccc3c(c2)OCO3)=NS(=O)(=O)N1C	3%	-3%
CCn1cc2nc(SCC(=O)Nc3cc(OC)ccc3OC)n(Cc3ccc(Cl)cc3)c(=O)c2n1	15%	-5%
CCS(=O)(=O)N1Cc2ccccc2CC1C(=O)Nc1nccs1 (stereo unspecified)	-5%	7%
Cc1cc(Nc2ccc(C)c(C)c2)n2cnnc2n1	-2%	4%
SMILES	Cruzain noTriton	Cruzain inh Det
COc1cccc(CNC(=O)Cc2c(C)c3c(cc(C)c4c(C)coc43)oc2=O)c1	7%	-1%
Cc1cc(C(=O)NCc2cccc(Br)c2)c2c(C)nn(-c3ccccc3)c2n1	6%	-2%
O=c1[nH]c(CN2CCN(c3ccccc3)CC2)nc2scc(-c3ccccc3)c12	?	-3%
N=P(N1CCOCC1)(N1CCOCC1)C12CC3CC(CC(C3)C1)C2	25µM*	28µM*
COc1ccccc1OCC(=O)NCCc1nc2ccccc2[nH]1	13µM*	16µM*
O=[N+]([O-])c1cc2c(c(CSc3nnc(Nc4ccccc4)s3)c1)OCOC2	?	-1%
O=Nc1c(O)[nH]c2ccccc12.[Cu].[O-]/N=C1/C(=[OH+])Nc2ccccc21	6%	0%
Nc1nc(-c2ccco2)c(-c2ccco2)s1	-1%	-8%
N#C/C(=C\C1=C(N2CCOCC2)C(=C/c2cccc([N+](=O)[O-])c2)/CC1)C(=O)Nc1ccccc1F	13µM*	-6%
O=C(Nc1ccc(O)c(-c2nc3ccccc3o2)c1)C1(c2ccc(Cl)cc2)CCCC1	5µM*	7%
CCSc1nc2c(c(=O)[nH]1)C(c1cccnc1)C(C(=O)OC)=C(C)N2 (stereo unspecified)	-6%	-2%
CC(C)NC(=O)CSc1nc(-c2cccs2)cc(-c2ccccc2)c1C#N	20µM*	-7%
COc1cccc(C(=O)NCC(=O)N/N=C/c2ccc(OC(=O)c3cccs3)c(OC)c2)c1	9%	-4%
